# Results published in PubChem BioAssay AID431 (Sanford-Burnham Center for Chemical Genomics, 2006).
# Among all 63,000 compounds or so, about 1,100 (1.7%) were called active.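 How the source made its calls: active means compounds whose percent cytotoxicity in the single-dose primary screen, scaled between solvent and toxic-drug controls, exceeds 50; inactive means the rest.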 The entries come from a sample that favours actives as a whole. Measured potencies and affinities stand elsewhere.
# Assay: cytotoxicity in KRAS-transformed pancreatic duct cells, primary screen, cell-based, fluorescence, HTS (AID 431);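 further: 0% = DMSO solvent wells and 100% = doxorubicin-treated wells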
# Details: HPDE-C7K KRASV12 cells, Alamar Blue viability, 48 h; at 10 µM; stronger effect = higher value
row,SMILES,cytotoxicity
1,CCOC(=O)N1CCN(C(=O)C2CC(=O)N(c3ccc(OC)cc3)C2c2ccc(OC)cc2)CC1 (stereo unspecified),-8.1% (inactive)
2,Cc1c(NC(=O)c2ccccc2N)cccc1C(=O)O,6.3% (inactive)
3,CCOC(=O)c1ccc(NC(=O)CCC(=O)OC)cc1,0% (inactive)
4,Cc1onc(-c2ccccc2)c1C(N)=O,50.5% (active)
5,CN1CCN(CCCNC(=O)c2cc3c(-c4ccc(Cl)cc4)nn(C)c3s2)CC1,3.3% (inactive)
6,CCCCn1c(=N)n(CC(O)COc2cccc(C)c2)c2ccccc21 (stereo unspecified),50.9% (active)
7,O=C(COc1ccccc1)NCCSc1ccccc1,0% (inactive)
8,CN(C)/C=C1/Sc2ccccc2C1=O,-18.3% (inactive)
9,CCOC(=O)c1c(-c2ccsc2)csc1N,-5.8% (inactive)
10,CC(=O)Nc1ccc(S(=O)(=O)N2CCN(c3cc(C)nc4ccccc34)CC2)cc1,-3.8% (inactive)
11,N#CC1=C(SCC(=O)c2ccccc2)NC2=C(C(=O)CCC2)C1c1ccco1 (stereo unspecified),41.2% (inactive)
12,Cc1cc(C)cc(-n2nnc(C(=O)NCc3ccc(Cl)cc3)c2N)c1,5.6% (inactive)
13,COCCn1c(=S)[nH]c2cc(C(=O)N3CCN(c4ccccc4OC)CC3)ccc2c1=O,6.7% (inactive)
14,Cc1nnc(C)n1/N=C/c1cc(Br)ccc1O,-18.8% (inactive)
15,OCC(CO)(CO)N=Cc1c(O)ccc2ccccc12,68% (active)
16,N#CC1=C(N)SC(N)=C(C#N)C1c1ccnc2ccccc12,-13.5% (inactive)
17,CCOC(=O)c1[nH]c(C)c(/C=N/O)c1C,0.1% (inactive)
18,O=C1C(=O)N(Cc2ccco2)C(c2cccc(Cl)c2)/C1=C(\O)c1ccc2c(c1)OCCO2 (stereo unspecified),2.2% (inactive)
19,CCOC(=O)c1[nH]c2ccc(OCC)cc2c1NC(=O)CN1CCN(c2ccccn2)CC1,0.9% (inactive)
20,C=CCc1cccc(/C=N/c2ncn[nH]2)c1O,18.3% (inactive)
21,N#Cc1c(/N=C/c2ccco2)oc(-c2ccccc2)c1-c1ccccc1,78.7% (active)
22,Cc1ccc(-n2ncc3c(NCc4ccco4)ncnc32)c(C)c1,5.4% (inactive)
23,CCC(=O)N1c2ccccc2NC2=C(C(=O)CC(c3ccco3)C2)C1c1ccco1 (stereo unspecified),7.6% (inactive)
24,O=C(CSC1=Nc2ccccc2C2=NC(CC(=O)NCc3ccco3)C(=O)N12)NCC1CCCO1 (stereo unspecified),-7.9% (inactive)

row,SMILES,cytotoxicity
1,C/C=C/Cn1c(N(C)Cc2ccccc2)nc2c1c(=O)[nH]c(=O)n2C,5.8% (inactive)
2,Cc1nc2ccc(N)cc2s1,-7.6% (inactive)
3,Cc1ccccc1-c1cc(-c2ccccc2O)n[nH]1,44% (inactive)
4,COc1cccc(-c2cnc(NCc3cc(Cl)ccc3O)n2C)c1,-7.2% (inactive)
5,COc1cccc(/C=N/n2c(CO)nc3ccccc32)c1OC,-4.1% (inactive)
6,COc1ccc(NC(=O)C2CC2)cc1-n1cnnn1,-12.2% (inactive)
7,C=CCOc1nc2c(c(=O)n(Cc3ccc(Cl)cc3)c(=O)n2C)n1C,-0.2% (inactive)
8,COc1ccc(OC(=O)c2cc3ccccc3o2)cc1,12.8% (inactive)
9,O=C(CSc1nc2ccccc2o1)Nc1ccccc1,-14.6% (inactive)
10,COc1ccc(C(C)(C)C)cc1NC(=O)Nc1ccc2c(c1)OCO2,50.7% (active)
11,Cc1nnc2sc(-c3cc4ccccc4o3)nn12,8.5% (inactive)
12,Cn1c(NCc2ccco2)nc2c1c(=O)n(Cc1ccc(Cl)c(Cl)c1)c(=O)n2C,8.9% (inactive)
13,CCC(C)(C)NC(=O)C(c1ccccc1F)N(Cc1ccco1)C(=O)Cn1nnc2ccccc21 (stereo unspecified),-4.3% (inactive)
14,Cc1cc(N2C(=O)C(=O)/C(=C(/O)c3ccc(F)cc3)C2c2ccc(F)cc2)no1 (stereo unspecified),16.6% (inactive)
15,COc1ccc(OC)c(C(O)c2coc3ccc(O)c(CN4CCOCC4)c23)c1 (stereo unspecified),5.9% (inactive)
16,O=C(Nc1cc(C(F)(F)F)ccc1N1CCOCC1)c1c(F)c(F)c(F)c(F)c1F,69.9% (active)
17,COc1cc(C2C3=C(Nc4ncnn42)c2ccccc2CC3)cc(OC)c1OC (stereo unspecified),62.6% (active)
18,Cc1ccc(Cl)cc1N(CC(=O)NC1CCCCC1)S(C)(=O)=O,-5.9% (inactive)
19,CCCCOc1ccc(/C(O)=C2/C(=O)C(=O)N(CCCOC)C2c2ccncc2)cc1C (stereo unspecified),-8.2% (inactive)
20,NS(=O)(=O)c1ccc(S(=O)(=O)N(Cc2ccccc2F)CC2CCCO2)cc1 (stereo unspecified),4% (inactive)
21,O=C(Cc1ccc2c(c1)OCCO2)c1c(O)cc(O)cc1O,62.7% (active)
22,CCOc1ccc(NS(=O)(=O)c2ccc(NS(C)(=O)=O)cc2)cc1,-17% (inactive)
23,CCSc1nnc(NC(=O)c2cc(C)oc2C)s1,10.1% (inactive)
24,CCOC(=O)CSc1nc2cc(C)ccc2cc1C#N,-2.4% (inactive)

row,SMILES,cytotoxicity
1,COc1ccc(C(=O)CSc2nnc(-c3ccccc3)o2)cc1,-6.4% (inactive)
2,c1ccc2c(c1)oc1c(N3CCN(Cc4ccc5c(c4)OCO5)CC3)ncnc12,10.1% (inactive)
3,O=C(CN1CCN(c2ccccc2)CC1)Nc1cccc(C(F)(F)F)c1,4.9% (inactive)
4,c1cnc(NCCNc2ncccn2)nc1,-5.3% (inactive)
5,Cc1ccc2[nH]c3c(c2c1)CN(C(=O)CN1CCN(c2ccccc2F)CC1)CC3,22.5% (inactive)
6,COCCSc1ccccc1C(=O)NCCCn1ccnc1,-28.4% (inactive)
7,Cc1nc(NC(=O)c2oc3ccccc3c2C)sc1C(=O)N(C)C,12.9% (inactive)
8,Cc1ccc(S(=O)(=O)C(C#N)c2nc3ccccc3nc2N2CCCC2)cc1C (stereo unspecified),56.7% (active)
9,COc1ccccc1-n1nnnc1SCc1ccccc1,-10.6% (inactive)
10,FC(F)(F)c1cccc(CN2CCCCCC2)c1,-5.3% (inactive)
11,Cc1cc(NCCN2CCOCC2)n2c(nc3ccccc32)c1C#N,11.6% (inactive)
12,O=C(Nc1ccc(Cl)cc1)N1CCN(c2ccc3nnc(-c4ccc(F)cc4)n3n2)CC1,58.7% (active)
13,O=C(Cn1cc2c(n1)CCCCC2)N1CCCCC1,5.5% (inactive)
14,Cc1cc(O)c(-c2n[nH]c3c2C(c2cccc(O)c2)N(Cc2cccnc2)C3=O)cc1Cl (stereo unspecified),9.3% (inactive)
15,Oc1c(CN2CCc3ccccc3C2)cc(Cl)c2cccnc12,-1.6% (inactive)
16,CSC1=NCCN1C(=O)Cc1ccc(Cl)cc1,3.5% (inactive)
17,CCn1c(-c2ccco2)nc2ccccc21,5.1% (inactive)
18,Cc1c(NC(=O)COC(=O)c2cc3c4ccccc4n(C)c3s2)c(=O)n(-c2ccccc2)n1C,19.8% (inactive)
19,COc1cccc(Oc2cnc(N)nc2-c2ccc(OC)cc2O)c1,45.2% (inactive)
20,COC(=O)c1ccc(C(=S)N2CCOCC2)cc1,-0.4% (inactive)
21,Cc1ccc(-c2nc3cccnc3o2)cc1NC(=O)COc1ccc(Cl)cc1C,0.4% (inactive)
22,O=C(Nc1ccc(S(=O)(=O)N2CCOCC2)cc1)c1ccc(Br)o1,-9.2% (inactive)
23,O=C1N(CN2CCN(c3cccc(Cl)c3)CC2)c2ccccc2C12OCCCO2,0% (inactive)
24,C=CCn1c(N)c(C(=O)OCCC)c2nc3ccccc3nc21,7.1% (inactive)

row,SMILES,cytotoxicity
1,Cc1nnc(SCC(=O)NCc2cccs2)n1-c1ccccc1,-5.1% (inactive)
2,O=C(Nc1ccc(N2CCOCC2)c(Cl)c1)c1c(F)c(F)c(F)c(F)c1F,64.4% (active)
3,Cn1cc(C(=O)N2CCN(C(=O)c3ccco3)CC2)c2c3ccccc3n(C)c2c1=O,-0.8% (inactive)
4,O=C(Nc1ccccc1C(=O)O)c1ncn[nH]1,-10% (inactive)
5,Cc1c(/C(O)=C2/C(=O)C(=O)N(CCN3CCOCC3)C2c2cccnc2)cnn1-c1ccccc1 (stereo unspecified),-12.5% (inactive)
6,CCOC(=O)N1CCN(C(=O)c2cnn3c(C(F)F)cc(-c4ccc(C)cc4)nc23)CC1,4.7% (inactive)
7,O=C(CCCn1c(=S)[nH]c2ccccc2c1=O)NCc1ccco1,-11% (inactive)
8,Cc1sc2ncnc(SCC(=O)N3CCCC3)c2c1C,-13.4% (inactive)
9,CC(=O)NC(c1ccco1)c1ccc2cccnc2c1O (stereo unspecified),23.7% (inactive)
10,c1ccc(CNc2c3c(nc4ncnn24)CCCC3)nc1,-2.6% (inactive)
11,Cc1nonc1NC(=O)Nc1cccnc1,5.4% (inactive)
12,COc1ccc(NC(=O)c2ccc(COc3ccccc3Br)o2)cc1OC,40.4% (inactive)
13,COC(=O)Nc1nc2ccc(C(=O)c3ccccc3)cc2[nH]1,67.2% (active)
14,Cc1c(NC(=O)c2ccc(=O)oc2)c(=O)n(-c2ccccc2)n1C,-10.4% (inactive)
15,CCN(Cc1ccccc1)Cc1c(F)cccc1F,-14.3% (inactive)
16,Cc1ccc2nc(NC3=NCN(Cc4cccnc4)CN3)nc(C)c2c1,5.9% (inactive)
17,COc1ccccc1CN(CC(=O)NCc1ccco1)C(=O)CNS(=O)(=O)c1ccccc1,1.2% (inactive)
18,COc1ccc(C2CC(c3c(O)cc(C)oc3=O)=NCCS2)c(OC)c1 (stereo unspecified),69.2% (active)
19,Fc1ccc(Cn2nnnc2CN2CCN(C3CCCC3)CC2)cc1,5.5% (inactive)
20,COc1cc(C(=O)Nc2cccc(-c3nc4cc(C)ccc4o3)c2C)cc(OC)c1OC,14.3% (inactive)
21,c1ccc(N2CCN(c3nnc(Cc4cccnc4)c4ccccc34)CC2)nc1,8.4% (inactive)
22,Cc1ccccc1-n1c(C)nnc1SCC(=O)NCC1CCCO1 (stereo unspecified),-1.6% (inactive)
23,CCc1ccc(NC(=O)CSC2=C(C#N)C(c3ccco3)C3=C(CCCC3=O)N2)cc1 (stereo unspecified),8.2% (inactive)
24,COc1ccc(-n2nnnc2S(=O)(=O)CC(=O)N2CCCCC2)cc1,56.8% (active)
